# Inconclusive results are not listed. A call without a number means that no potency is given here. Calls of active or inactive are those of the source. Unless noted, the call rests on the fitted dose curve; in most records, active means well fitted curve in the direction sought with a large enough effect in the repeat runs; inconclusive means weak or mixed curves; inactive means no such curve, though single readings can be large; an effect the other way counts as inactive or inconclusive.
# How the values were obtained:
# [1] = target: Aryl hydrocarbon receptor (Homo sapiens) (UniProt P35869); experiment: qHTS assay to identify small molecule that activate the aryl hydrocarbon receptor (AhR) signaling pathway (AID 743085); further: nearly all actives have a fitted effect of over 15% in size; further: potency means the concentration at half of the fitted maximal effect;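 on activation: HG2L7.5c1 human HepG2 liver cells with stably integrated DRE-driven firefly reporter; series mostly up to about 70 µM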
# How it was run: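 Compounds were tested in HepG2 hepatocellular carcinoma cells harbouring a stably integrated luciferase gene under control of 20 DREs. Increased reporter signal after 24 h treatment at 37C was taken as AhR activation.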
# [2] = qHTS assay to identify small molecule that activate the aryl hydrocarbon receptor (AhR) signaling pathway - cell viability counter screen (AID 743086);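 further: HepG2 liver cells carrying the AhR DRE luciferase reporter; series mostly up to about 70 µM; nearly all actives have a fitted effect of over 45% in size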
# How it was run: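 HepG2-AhR-luc (HG2L7.5c1) cells, 4000/well, treated 24 h at 37 C with compound; viability measured as CellTiter-Fluor fluorescence after 30 min in the same wells as the luciferase read.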
# [3] = qHTS assay to identify small molecule antagonists of the peroxisome proliferator-activated receptor gamma (PPARg) signaling pathway - cell viability counter screen (AID 743194); further: nearly all actives have a fitted effect of over 55% in size
# How it was run: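 Cytotoxicity counter screen in PPARg-bla HEK293H cells, same wells as reporter assay. Compounds plus 50 nM rosiglitazone (final) for 17 h at 37 C, then viability read by CellTiter-Glo luminescence.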
# [4] = qHTS assay for small molecule agonists of the antioxidant response element (ARE) signaling pathway (AID 743202; active means well fitted activation curve with a large enough effect in the signal ratio in the repeat runs, not every such curve was filed as active; the % refers to the signal ratio; further: potency means the concentration at half of the fitted maximal effect)
# How it was run: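 HepG2 ARE-bla cells; 16 h treatment at 37 C; FRET-based beta-lactamase fluorescence read after 2 h substrate incubation at room temperature.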
# [5] = qHTS assay for small molecule activators of the heat shock response signaling pathway - cell viability counter screen (AID 743209); further: nearly all actives have a fitted effect of over 50% in size
# How it was run: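 To flag cytotoxic compounds, HSE-bla HeLa cells plated at 1500 cells/well were dosed for 5 h at 37 C, followed by the reporter FRET read and then CellTiter-Glo, with luminescence recorded 30 min after reagent addition.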
# [6] = qHTS assay for small molecule activators of the heat shock response signaling pathway (AID 743210; active means well fitted activation curve with a large enough effect in the signal ratio in the repeat runs, with a control signal flat, not every such curve was filed as active; the % refers to the signal ratio; further: potency means the concentration at half of the fitted maximal effect;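 on activation: HeLa cells with beta-lactamase reporter driven by heat shock elements; series mostly up to about 63 µM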)
# How it was run: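 Following overnight attachment, HSE-bla HeLa cells received test compounds for 5 h at 37 C; beta-lactamase activity was then detected via FRET substrate fluorescence.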
# [7] = qHTS assay to identify small molecule agonists of the peroxisome proliferator-activated receptor delta (PPARd) signaling pathway - cell viability counter screen (AID 743211); further: nearly all actives have a fitted effect of over 55% in size
# How it was run: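 Counter screen for cytotoxicity run in parallel with the PPARd reporter screen. Beta-lactamase reporter HEK293H cells exposed to compounds 17 h; ATP-based CellTiter-Glo luminescence quantified viability.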
# [8] = target: Peroxisome proliferator-activated receptor delta (Homo sapiens) (UniProt Q03181); experiment: qHTS assay to identify small molecule agonists of the peroxisome proliferator-activated receptor delta (PPARd) signaling pathway (AID 743212; calls by dose curve)
# How it was run: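 Tox21 library screened in GeneBLAzer PPARd UAS-bla HEK293H cells. After compound treatment at 37 C, a FRET-based beta-lactamase substrate was applied for 2 h and fluorescence recorded.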
# [9] = qHTS assay to identify small molecule antagonists of the peroxisome proliferator-activated receptor delta (PPARd) signaling pathway - cell viability counter screen (AID 743213); further: nearly all actives have a fitted effect of over 50% in size
# How it was run: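 In this counter screen, HEK293H cells carrying a UAS-beta-lactamase reporter are co-treated with test compounds and 300 nM L165041 (final) for 17 h at 37 C; cell viability is quantified by CellTiter-Glo luminescence.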
# [10] = target: Peroxisome proliferator-activated receptor delta (Homo sapiens) (UniProt Q03181); experiment: qHTS assay to identify small molecule antagonists of the peroxisome proliferator-activated receptor delta (PPARd) signaling pathway (AID 743215; active means well fitted inhibition curve with a large enough effect in the signal ratio in the repeat runs, not every such curve was filed as active; the % refers to the signal ratio;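 further: cells stimulated with agonist L165041 at 300 nM final during compound exposure; series mostly up to about 62 µM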)
# How it was run: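 Screen format: qHTS, antagonist mode. HEK293H PPARd-bla cells received compound and 300 nM L165041 (final), 17 h, 37 C. Beta-lactamase detected via FRET substrate fluorescence, 2 h, room temperature.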
# [11] = qHTS assay to identify small molecule antagonists of the farnesoid-X-receptor (FXR) signaling pathway - cell viability counter screen (AID 743221; active means well fitted cell-killing curve with a large enough effect in the repeat runs, not every such curve was filed as active; further: nearly all actives have a fitted effect of over 50% in size; further: potency means the concentration at half of the fitted maximal effect)
# How it was run: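 Multiplexed counter screen: viability of FXR-bla HEK 293T cells under agonist stimulation by chenodeoxycholic acid (50 uM, final) and test compound for 16 h at 37 C, measured by CellTiter-Glo luminescence in the reporter wells.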
# [12] = qHTS assay for small molecule agonists of the antioxidant response element (ARE) signaling pathway - cell viability counter screen (AID 743203; calls by dose curve; further: nearly all actives have a fitted effect of over 55% in size)
# How it was run: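 Parallel cytotoxicity read-out for the ARE-bla screen: HepG2 reporter cells, 16 hrs with compounds, then CellTiter-Glo luminescence.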
# [13] = target: Bile acid receptor (Homo sapiens) (UniProt Q96RI1); experiment: qHTS assay to identify small molecule antagonists of the farnesoid-X-receptor (FXR) signaling pathway (AID 743217; active means well fitted inhibition curve with a large enough effect in the signal ratio in the repeat runs, not every such curve was filed as active; the % refers to the signal ratio)
# How it was run: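 Quantitative HTS, beta-lactamase reporter format: FXR-UAS-bla HEK 293T cells co-treated 16 h at 37 °C with compounds and 50 uM final chenodeoxycholic acid, then read by B/G FRET fluorescence.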
# [14] = qHTS assay to identify small molecule agonists of the farnesoid-X-receptor (FXR) signaling pathway - cell viability counter screen (AID 743218); further: nearly all actives have a fitted effect of over 45% in size; further: potency means the concentration at half of the fitted maximal effect
# How it was run: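 Same-well cytotoxicity check on FXR-UAS-bla HEK 293T cells: 5 h attachment, 16 h compound at 37 C, CellTiter-Glo luminescence read at room temperature after 30 min.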
# [15] = target: Bile acid receptor (Homo sapiens) (UniProt Q96RI1); experiment: qHTS assay to identify small molecule agonists of the farnesoid-X-receptor (FXR) signaling pathway (AID 743220; active means well fitted activation curve with a large enough effect in the signal ratio in the repeat runs, not every such curve was filed as active; the % refers to the signal ratio)
# How it was run: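 FXR-UAS-bla HEK 293T cells carrying a UAS-driven beta-lactamase reporter were plated for 5 h at 37C/5% CO2, then exposed to DMSO-dissolved Tox21 10K compounds for 16 h at 37C. A LiveBLAzer B/G FRET substrate was loaded for 2 h at room temperature before fluorescence reading.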
# [16] = target: Peroxisome proliferator-activated receptor gamma (Homo sapiens) (UniProt P37231); experiment: qHTS assay to identify small molecule antagonists of the peroxisome proliferator-activated receptor gamma (PPARg) signaling pathway (AID 743191; calls by dose curve; further: nearly all actives have a fitted effect of over 30% in size; further: potency means the concentration at half of the fitted maximal effect)
# How it was run: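 GeneBLAzer PPARg UAS-bla HEK293H cells, 5 h post-plating, exposed to compounds 17 h at 37C. LiveBLAzer B/G FRET substrate added for 1 h at room temperature; beta-lactamase reporter read by fluorescence intensity.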
# [17] = target: Vitamin D3 receptor (Homo sapiens) (UniProt P11473); experiment: qHTS assay to identify small molecule agonists of the vitamin D receptor (VDR) signaling pathway (AID 743222; calls by dose curve)
# How it was run: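 Using LiveBLAzer B/G FRET detection, agonism was scored in VDR-bla cells exposed overnight (16 h, 37C) to DMSO-dissolved compounds; substrate incubation was 2 h at room temperature.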
# [18] = target: Vitamin D3 receptor (Homo sapiens) (UniProt P11473); experiment: qHTS assay to identify small molecule antagonists of the vitamin D receptor (VDR) signaling pathway (AID 743223; active means well fitted inhibition curve with a large enough effect in the signal ratio in the repeat runs, not every such curve was filed as active; the % refers to the signal ratio)
# How it was run: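 Cells carrying a VDR-driven beta-lactamase reporter (VDR-bla) were co-treated with compound and 3 nM final 1alpha,25-dihydroxyvitamin D3 for 16 h at 37C; reporter activity was measured as FRET substrate fluorescence after 2 h at room temperature.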
# [19] = qHTS assay to identify small molecule agonists of the vitamin D receptor (VDR) signaling pathway - cell viability counter screen (AID 743224); further: nearly all actives have a fitted effect of over 50% in size; further: potency means the concentration at half of the fitted maximal effect
# How it was run: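 Counter screen for cytotoxicity: VDR-bla cells at 2,000 cells/well, 16 h compound exposure, then CellTiter-Glo luminescence after the beta-lactamase measurement.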
# Chain of Vitamin D3 receptor (Homo sapiens) (P11473 whole entry, looked up): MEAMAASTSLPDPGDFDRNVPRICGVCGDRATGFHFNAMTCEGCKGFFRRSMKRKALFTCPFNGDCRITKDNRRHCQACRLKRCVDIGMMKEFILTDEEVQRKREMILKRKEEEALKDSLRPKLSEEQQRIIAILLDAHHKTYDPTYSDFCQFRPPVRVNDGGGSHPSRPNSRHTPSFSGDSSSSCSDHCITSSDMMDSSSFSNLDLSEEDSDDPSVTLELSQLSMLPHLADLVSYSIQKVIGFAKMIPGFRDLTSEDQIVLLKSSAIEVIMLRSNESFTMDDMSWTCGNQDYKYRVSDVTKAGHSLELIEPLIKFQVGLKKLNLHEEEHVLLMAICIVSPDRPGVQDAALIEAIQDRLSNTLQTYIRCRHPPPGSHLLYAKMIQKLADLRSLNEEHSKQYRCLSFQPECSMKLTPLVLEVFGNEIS
# Chain of Peroxisome proliferator-activated receptor delta (Homo sapiens) (Q03181 whole entry, looked up): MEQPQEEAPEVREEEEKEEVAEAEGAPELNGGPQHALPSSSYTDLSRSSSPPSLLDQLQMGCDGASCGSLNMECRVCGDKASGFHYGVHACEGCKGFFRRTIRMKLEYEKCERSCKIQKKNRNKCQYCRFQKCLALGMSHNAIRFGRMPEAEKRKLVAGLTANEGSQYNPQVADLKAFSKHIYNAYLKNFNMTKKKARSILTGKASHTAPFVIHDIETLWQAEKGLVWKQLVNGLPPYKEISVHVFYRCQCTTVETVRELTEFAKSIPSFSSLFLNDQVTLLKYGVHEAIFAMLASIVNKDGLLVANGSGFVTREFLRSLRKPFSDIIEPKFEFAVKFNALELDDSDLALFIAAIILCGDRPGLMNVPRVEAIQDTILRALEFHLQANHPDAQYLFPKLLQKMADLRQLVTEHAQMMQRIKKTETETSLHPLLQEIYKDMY
# Chain of Aryl hydrocarbon receptor (Homo sapiens) (P35869 whole entry, looked up): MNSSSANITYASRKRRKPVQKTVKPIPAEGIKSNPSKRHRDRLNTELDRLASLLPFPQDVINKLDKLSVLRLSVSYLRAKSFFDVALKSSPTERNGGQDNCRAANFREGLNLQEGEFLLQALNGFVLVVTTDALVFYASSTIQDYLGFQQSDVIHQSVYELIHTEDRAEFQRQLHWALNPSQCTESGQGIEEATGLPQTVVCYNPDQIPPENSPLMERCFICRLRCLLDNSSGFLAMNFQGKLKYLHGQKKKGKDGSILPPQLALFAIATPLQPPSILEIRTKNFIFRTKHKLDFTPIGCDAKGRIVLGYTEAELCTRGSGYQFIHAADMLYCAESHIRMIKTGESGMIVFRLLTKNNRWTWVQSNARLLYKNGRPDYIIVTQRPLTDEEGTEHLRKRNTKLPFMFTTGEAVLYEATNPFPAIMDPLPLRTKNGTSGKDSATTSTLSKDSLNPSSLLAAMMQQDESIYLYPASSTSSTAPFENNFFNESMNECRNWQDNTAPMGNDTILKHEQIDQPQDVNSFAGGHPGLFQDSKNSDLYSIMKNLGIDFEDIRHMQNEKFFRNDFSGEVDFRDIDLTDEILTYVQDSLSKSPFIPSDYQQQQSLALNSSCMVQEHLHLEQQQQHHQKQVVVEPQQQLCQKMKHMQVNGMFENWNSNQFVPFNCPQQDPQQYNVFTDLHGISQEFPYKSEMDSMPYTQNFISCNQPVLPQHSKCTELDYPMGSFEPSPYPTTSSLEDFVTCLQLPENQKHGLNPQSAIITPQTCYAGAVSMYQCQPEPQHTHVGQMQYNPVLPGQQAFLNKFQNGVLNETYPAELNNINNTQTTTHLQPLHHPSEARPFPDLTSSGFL
# Chain of Bile acid receptor (Homo sapiens) (Q96RI1 whole entry, looked up): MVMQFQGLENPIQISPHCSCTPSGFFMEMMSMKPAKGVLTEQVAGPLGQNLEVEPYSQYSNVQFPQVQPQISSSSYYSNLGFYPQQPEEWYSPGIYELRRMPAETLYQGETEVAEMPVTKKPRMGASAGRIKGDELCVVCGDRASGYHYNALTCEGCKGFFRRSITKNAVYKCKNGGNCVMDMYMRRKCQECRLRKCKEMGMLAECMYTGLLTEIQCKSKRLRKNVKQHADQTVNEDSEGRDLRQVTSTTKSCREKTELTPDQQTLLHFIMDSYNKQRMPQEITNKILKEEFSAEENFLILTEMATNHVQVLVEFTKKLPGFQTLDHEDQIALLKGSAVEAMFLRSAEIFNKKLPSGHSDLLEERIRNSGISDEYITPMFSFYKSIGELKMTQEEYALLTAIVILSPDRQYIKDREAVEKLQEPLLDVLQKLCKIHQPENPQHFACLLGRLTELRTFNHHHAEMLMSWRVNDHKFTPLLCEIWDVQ
# Chain of Peroxisome proliferator-activated receptor gamma (Homo sapiens) (P37231 whole entry, looked up): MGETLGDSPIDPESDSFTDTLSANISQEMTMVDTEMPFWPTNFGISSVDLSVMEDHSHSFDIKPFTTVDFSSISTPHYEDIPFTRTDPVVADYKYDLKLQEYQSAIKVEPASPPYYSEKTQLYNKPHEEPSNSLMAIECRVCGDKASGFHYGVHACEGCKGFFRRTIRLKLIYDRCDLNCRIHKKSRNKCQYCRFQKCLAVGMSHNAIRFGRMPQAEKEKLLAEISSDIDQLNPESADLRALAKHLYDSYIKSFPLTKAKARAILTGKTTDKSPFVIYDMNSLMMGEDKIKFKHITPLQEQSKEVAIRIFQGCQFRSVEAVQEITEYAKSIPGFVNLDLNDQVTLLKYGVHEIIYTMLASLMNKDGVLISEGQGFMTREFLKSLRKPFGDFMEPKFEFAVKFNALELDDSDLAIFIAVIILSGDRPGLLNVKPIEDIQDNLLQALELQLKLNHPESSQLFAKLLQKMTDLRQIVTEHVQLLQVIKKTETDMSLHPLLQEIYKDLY
Structure (SMILES),Potency [1],Potency [2],Potency [3],Potency [4],Potency [5],Potency [6],Potency [7],Potency [8],Potency [9],Potency [10],Potency [11],Potency [12],Potency [13],Potency [14],Potency [15],Potency [16],outcome [17],outcome [18],Potency [19]
C[C@@H]1C[C@H]2[C@@H]3CCC4=CC(=O)C=C[C@]4(C)[C@@]3(F)[C@@H](O)C[C@]2(C)[C@@]1(O)C(=O)CO,inactive,inactive,inactive,inactive,inactive,inactive,inactive,inactive,inactive,inactive,inactive,,,,,,,,
CC(=O)Oc1ccc(C(=C2CCCCC2)c2ccc(OC(C)=O)cc2)cc1,inactive,inactive,inactive,29.8 µM (active),inactive,26.6 µM (active),,inactive,inactive,,inactive,inactive,inactive,inactive,inactive,,,,
Cc1nccn1-c1ccc(Sc2cccc(C3(C(N)=O)CCOCC3)c2)cc1,inactive,inactive,,,inactive,inactive,inactive,,inactive,inactive,inactive,inactive,,,inactive,inactive,,,
CC(C)(C)C(=O)C(Oc1ccc(Cl)cc1)n1ccnc1 (stereo not drawn),23.7 µM (active),inactive,inactive,inactive,inactive,,inactive,inactive,inactive,inactive,inactive,inactive,inactive,inactive,,,,,
Nc1nccs1,inactive,inactive,inactive,inactive,inactive,,inactive,inactive,inactive,inactive,inactive,inactive,,inactive,,,inactive,inactive,inactive
Oc1ccc(Nc2ccccc2)cc1,inactive,inactive,,27.3 µM (active),inactive,inactive,inactive,inactive,,,inactive,inactive,,,,19.5 µM (active),inactive,,54.9 µM (active)
CNC(=S)NC,inactive,inactive,inactive,,,inactive,inactive,inactive,inactive,,38.9 µM (active),,,17.4 µM (active),,inactive,inactive,,inactive
ON(Cc1ccccc1)Cc1ccccc1,inactive,inactive,inactive,inactive,inactive,,inactive,inactive,inactive,inactive,inactive,,,inactive,,inactive,inactive,,
Cc1occc1C(=O)Nc1ccc(C(=O)N2CCC(F)(F)/C(=C\C(=O)N3CCC(N4CCCCC4)CC3)c3ccccc32)cc1,inactive,inactive,inactive,,inactive,,inactive,,,,inactive,inactive,inactive,,inactive,inactive,inactive,inactive,inactive
C[C@]12CCC(=O)C=C1C=C[C@@H]1[C@@H]2CC[C@@]2(C)[C@H]1CC[C@@]21CCC(=O)O1,inactive,inactive,inactive,11.9 µM (active),,inactive,inactive,inactive,inactive,,inactive,inactive,,,,,,,inactive
CCOC(=O)/C=C/C(=O)O,inactive,inactive,inactive,9.69 µM (active),inactive,inactive,inactive,inactive,inactive,,,inactive,,,,,inactive,,
O=[N+]([O-])c1cccc(S(=O)(=O)NCCNS(=O)(=O)c2cccc([N+](=O)[O-])c2)c1,inactive,inactive,,,,inactive,inactive,inactive,,,inactive,inactive,inactive,inactive,inactive,inactive,inactive,inactive,inactive
O=C(CS)OCCOC(=O)CS,inactive,inactive,inactive,inactive,inactive,inactive,inactive,inactive,inactive,inactive,inactive,inactive,inactive,inactive,,,inactive,inactive,
CCOC(=N)CC(=O)OCC,inactive,inactive,inactive,inactive,inactive,inactive,,inactive,inactive,,inactive,inactive,,inactive,,inactive,,,inactive
